Sampled rows, rich in hits. Any-hit rate of the full collection: about 12%.
HP1b chromo inh = HP1-beta chromodomain-methylated histone interaction inhibition. P83916. AlphaScreen HP1-beta / biotin-H3K9me3 peptide binding. Potency, µM (series often up to 114 µM), without a hit: at the top dose activity change, negative = inhibition, usual class: inhibitors. actives 0.56% (n = 390,000). AID 540317; further: nearly all actives have a fitted effect of over 70% in size
Target sequence (P83916 whole entry, looked up): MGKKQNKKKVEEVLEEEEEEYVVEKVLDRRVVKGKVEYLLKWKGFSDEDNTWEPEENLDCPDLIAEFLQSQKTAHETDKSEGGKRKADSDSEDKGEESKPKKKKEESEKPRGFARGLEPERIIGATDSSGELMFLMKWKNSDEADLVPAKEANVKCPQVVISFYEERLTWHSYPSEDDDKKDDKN
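AlphaScreen: HP1-beta (50 nM) preformed 30 min with biotin-H3(1-18)K9me3 peptide (50 nM) in PBS pH 7.4, 0.01% Tween-20. Compound added for 30 min at RT, then streptavidin donor/nickel chelate acceptor beads (10 ug/mL) for 30 min.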
Sfp PPTase inh = blocks B. subtilis Sfp PPTase activity. Biochemical Sfp PPTase activity, qHTS. Potency, µM, for inactives: largest response in the series, negative = inhibition, usual class: inhibitors. actives 3.5% (n = 310,000). AID 1490;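 further: the enzyme is Sfp with the accession as filed and its product quenches rhodamine fluorescence; 0% = enzyme reaction without inhibitor and -100% = no enzyme wells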
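Fluorescence-quenching assay with 15 nM Sfp, 5 uM rhodamine-CoA and 12.5 uM BHQ-2-labelled ybbR peptide in pH 7.6 Hepes/MgCl2 buffer. Enzyme was pre-incubated with compound for 15 min at room temperature. Rate was taken from the 30-min fluorescence change (525/598 nm).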
L3MBTL1 inh = inhibitors of human L3MBTL1; AID 485360; Potency, µM (titrated, usually from 57.1 µM), for the others: top-dose activity, negative = inhibition, actives largely listed as inhibitors; AlphaScreen L3MBTL1–H3K9me1 peptide binding; Q9Y468; actives 0.66% (n = 230,000); further: on the % scale 0 is the no-effect control and ±100 the full control effect; nearly all actives have a fitted effect of over 60% in size
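AlphaScreen assay: L3MBTL1 (50 nM final) was preincubated 30 min at room temperature with biotinylated H3(1-15)K9me1 peptide (75 nM final), then 30 min with library compounds; streptavidin donor and nickel chelate acceptor beads (10 ug/mL final) added, 30 min dark.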
G9a inh = blocks human histone lysine methyltransferase G9a. Q96KQ7. actives 8.8% (n = 350,000). Potency, µM (series often up to 102 µM), for inactives: at the top dose activity, negative = inhibition, hits mostly inhibitors. AID 504332. G9a H3K9 monomethylation, AlphaScreen, 2 h; further: on the % scale 0 is the no-effect control and ±100 the full control effect; nearly all actives have a fitted effect of over 75% in size
Target sequence (Q96KQ7 913-1193 limits assumed): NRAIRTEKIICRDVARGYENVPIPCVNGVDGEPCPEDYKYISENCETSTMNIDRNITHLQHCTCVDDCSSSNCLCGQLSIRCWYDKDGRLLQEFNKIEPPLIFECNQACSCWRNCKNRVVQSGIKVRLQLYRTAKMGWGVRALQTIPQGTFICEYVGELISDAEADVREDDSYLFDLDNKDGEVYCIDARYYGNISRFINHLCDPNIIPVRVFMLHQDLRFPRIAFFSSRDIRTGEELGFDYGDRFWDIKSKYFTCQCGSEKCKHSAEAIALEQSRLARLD
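Compounds were preincubated with 20 nM G9a for 15 min, after which biotinylated H3K9 peptide (500 nM) and SAM (20 uM) started a 2 h room-temperature reaction. Monomethylated product was quantified by antibody-based AlphaScreen chemiluminescence.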
JMJD2A Tudor inh = blocks the human JMJD2A Tudor domain; AlphaScreen JMJD2A-Tudor / H3K4me3 peptide binding; Potency, µM (titrated, usually from 114 µM), inactives show top-dose activity change, negative = inhibition, hits mostly inhibitors; actives 4.4% (n = 390,000); AID 504339; further: on the % scale 0 is the no-effect control and ±100 the full control effect; nearly all actives have a fitted effect of over 50% in size
BAZ2B block = inhibitors of human BAZ2B bromodomain. actives 4.4% (n = 360,000). AID 504333. Potency, µM (doses to about 114 µM), inactives show at the highest dose activity change, negative = inhibition, most hits filed as inhibitors. Q9UIF8. AlphaScreen BAZ2B-H3K14Ac peptide displacement; further: on the % scale 0 is the no-effect control and ±100 the full control effect; nearly all actives have a fitted effect of over 60% in size
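AlphaScreen displacement: compounds (up to 110uM) incubated 30 min at room temperature with a preformed 50 nM BAZ2B/50 nM biotinylated H3K14Ac peptide complex in PBS pH 7.4 with Tween-20. Donor and acceptor beads at 10 ug/mL final added, 20 min light-protected before reading.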
* hit, by the source's call; ? = inconclusive; . = not tested or not shown; [ ] = remark or other dose. The call rests on the fitted dose curve; in most records, active means well fitted curve in the direction sought with a large enough effect; inconclusive means small, poorly fitted or top-dose-only effect, or another doubt; inactive means no such curve, though single readings can be large; an effect the other way counts as inactive or inconclusive. Potency means the concentration at half of the fitted maximal effect.

SMILES | HP1b chromo inh | Sfp PPTase inh | L3MBTL1 inh | G9a inh | JMJD2A Tudor inh | BAZ2B block
CCNC(=O)/C=C1\NC(C)(C)Cc2c1ccc1ccccc21 | 1% | 14% | . | 11µM* | -23% | -36%
CNCC(O)COc1ccccc1 (stereo not given) | 40% | 15% | . | 10%[59 µM] | -5% | -4%
CCCCNC(=O)CSc1nc2cc3c(cc2c(=O)n1CCCC(=O)NCc1ccc(OC)cc1)OCO3 | 9% | . | . | -5%[59 µM] | -7% | 0%
O=C(Cn1cnc2ccccc21)c1ccccc1 | 59% | 13% | 2% | . | -5% | -37%
O=C(Cc1ccc(Br)cc1)Nc1ccc(S(=O)(=O)NCC2CCCO2)cc1 (stereo not given) | -11% | 26% | 0% | 7%[12.7 µM] | 22µM* | -17%
O=C(COC(=O)c1ccc(Br)o1)Nc1ncc(Cl)cc1Cl | 11% | -6% | . | ? | ? | 50µM*
c1ccc(-c2cccs2)nc1 | 0% | 19% | -2% | 31% | -5% | 7%
CCC1CC=CC2C1C(=O)N(Cc1ccccc1)C2c1cc(C)ccc1F (stereo not given) | 82% | -9% | . | . | 28% | .
Cn1c(=O)c(C(=O)c2ccc(S(C)(=O)=O)c(Cl)c2Cl)c(O)c2ccccc21 | 23% | . | . | . | -11% | .
CN(Cc1ccccc1)C1=CC(=[N+]2CCCCC2)CC(C)(C)C1 | 17% | -9% | . | 32µM* | -11% | ?
O=S(=O)(c1cccc(F)c1)N1CCN(S(=O)(=O)c2ccc3c(c2)OCCO3)CC1 | . | . | . | . | -19% | .
CCc1ccc(NC(=O)CSc2nc(C)cc(COC)c2C#N)cc1 | 40% | . | . | -1%[59 µM] | -4% | -2%
CC(C)(C)CC(=O)Nc1nnc2n1CCS2 | 14%[57 µM] | . | . | 38%[59 µM] | -8% | -4%
COc1ccccc1NC(=O)C1=C(C)Nc2nc(SCc3cccc(F)c3)nn2C1c1ccc(C(=O)O)cc1 (stereo not given) | 30% | . | -4% | 8%[12.7 µM] | -17% | 50µM*
CCOC(=O)c1ccc2c(c1)C1C=CCC1C(C(=O)O)N2 (stereo not given) | . | ? | 3.2µM* | 3.2µM* | . | 6.3µM*
CC(C)CN1CCC(C(=O)NCC2CCCO2)CC1 (stereo not given) | ? | ? | -8% | 10µM* | 7.1µM* | 56µM*
CN(C)c1ccc(CNC(=O)Cc2ccc(NC(=O)N3CCCCc4ccccc43)cc2)cc1 | -12% | . | . | 13µM* | 50µM* | 45µM*
CCc1ccc(Nc2nnc(-n3nc(C)cc3C)c3ccccc23)cc1 | 121% | . | . | 35%[59 µM] | 2% | 45%
[O-]C1=N/[N+](=C/c2ccccc2)CC1 | 39% | 0% | . | 14µM* | -10% | -26%
CCOC(=O)/C(C#N)=C1\C(=O)N(Cc2ccccc2)c2ccccc21 | 14µM* | 35µM* | -10% | . | 20µM* | 35µM*
CCOC(=O)C1CCN(Cc2ccc(OCc3ccccc3)cc2)CC1 | ? | -20% | -2% | 28µM* | 28µM* | -37%
COc1ccc(N2C3=C(CC4=C2CCCC4=O)C(=O)CCC3)cc1 | -52% | -2% | -17% | ? | 56µM* | -28%
Cc1cc(C)c(OCCN(C)C)c(Cl)c1 | ? | -18% | 10% | 11µM* | 3.5µM* | 50µM*
COc1ccc(NS(=O)(=O)c2ccc(C(=O)N(C)Cc3cccs3)cc2)cc1 | 30% | . | 30% | ? | -5% | -11%
COc1ccc(-n2ccnc(NCc3ccc(C)cc3)c2=O)cc1OC | 24% | . | . | -25%[59 µM] | -7% | -29%
CC(C)NC(=O)c1sc2nc(-c3cccs3)cc(-c3cccs3)c2c1N | 80% | ? | . | ? | 19% | 22%

Assay outcomes (PubChem BioAssay)
